In the supplement of paper PMC11732987, “Enantioselective OTUD7B fragment discovery through chemoproteomics screening and high-throughput optimisation” (Communications Chemistry, 2025):

Experiments:
Assay in all cases: log2 ratio of Biotin-Ahx-Ub-VS probe labelling (fragment/DMSO); higher = less target engagement (more negative = stronger competition), active = hit call of the paper (q ≤ 0.05, log2 ratio ≤ -1)
Details in all cases: compound concentration: 200 uM; treatment time: 3 h
USP42 = biological target: T1, USP42 (UniProt Q9H9J4)
T1 sequence (whole entry): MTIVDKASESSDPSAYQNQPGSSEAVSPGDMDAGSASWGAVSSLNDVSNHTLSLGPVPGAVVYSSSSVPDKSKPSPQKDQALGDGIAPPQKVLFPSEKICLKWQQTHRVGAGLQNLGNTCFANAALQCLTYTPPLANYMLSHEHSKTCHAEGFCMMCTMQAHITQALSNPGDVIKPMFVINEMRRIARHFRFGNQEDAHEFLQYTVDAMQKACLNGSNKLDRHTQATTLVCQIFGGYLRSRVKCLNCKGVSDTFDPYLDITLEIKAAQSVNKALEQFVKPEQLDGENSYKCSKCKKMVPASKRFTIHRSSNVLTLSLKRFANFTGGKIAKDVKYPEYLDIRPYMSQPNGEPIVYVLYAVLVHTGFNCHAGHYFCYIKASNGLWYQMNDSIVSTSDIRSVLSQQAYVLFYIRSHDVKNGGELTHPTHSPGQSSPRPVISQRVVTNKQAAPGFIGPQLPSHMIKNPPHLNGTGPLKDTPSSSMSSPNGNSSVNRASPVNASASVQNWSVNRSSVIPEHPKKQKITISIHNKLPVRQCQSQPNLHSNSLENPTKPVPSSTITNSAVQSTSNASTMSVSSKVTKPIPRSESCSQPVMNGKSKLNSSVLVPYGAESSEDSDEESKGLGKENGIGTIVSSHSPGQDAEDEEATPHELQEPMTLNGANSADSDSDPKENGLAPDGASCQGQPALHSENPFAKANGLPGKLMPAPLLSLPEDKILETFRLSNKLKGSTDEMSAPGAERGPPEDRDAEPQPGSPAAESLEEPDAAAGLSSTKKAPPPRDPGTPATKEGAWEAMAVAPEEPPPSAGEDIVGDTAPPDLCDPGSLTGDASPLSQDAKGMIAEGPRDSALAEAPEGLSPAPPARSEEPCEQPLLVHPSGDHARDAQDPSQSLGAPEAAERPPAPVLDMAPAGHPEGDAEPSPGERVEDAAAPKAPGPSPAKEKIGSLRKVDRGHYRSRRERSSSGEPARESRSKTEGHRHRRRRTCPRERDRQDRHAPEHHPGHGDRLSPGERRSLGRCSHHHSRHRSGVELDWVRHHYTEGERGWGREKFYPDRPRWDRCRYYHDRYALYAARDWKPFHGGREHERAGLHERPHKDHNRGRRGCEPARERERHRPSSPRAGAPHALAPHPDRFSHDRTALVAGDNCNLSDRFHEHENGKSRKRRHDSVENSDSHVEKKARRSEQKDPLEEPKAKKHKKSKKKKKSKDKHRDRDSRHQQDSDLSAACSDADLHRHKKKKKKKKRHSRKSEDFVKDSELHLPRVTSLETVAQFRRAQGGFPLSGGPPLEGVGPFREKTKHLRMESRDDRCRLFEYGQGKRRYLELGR
How it was run: (§1)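 Labelled DUBs from HEK293T lysate were NeutrAvidin-enriched, digested with LysC and trypsin, and run by diaPASEF LC-MS/MS. Before that, each 495 µg sample in Tris/CHAPS/IGEPAL buffer with protease inhibitors was treated in triplicate with fragment at 200 µM or vehicle for 3 h, then with Biotin-Ahx-Ub-VS at 0.5 µM final for 1 h. Values are average log2 ratios of fragment over vehicle by unpaired t-test, based on global-median-normalised Spectronaut label-free quantities from proteins with ≥2 unique peptides.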

USP46 = USP46 (UniProt P62068)
Chain of USP46 (P62068 whole entry): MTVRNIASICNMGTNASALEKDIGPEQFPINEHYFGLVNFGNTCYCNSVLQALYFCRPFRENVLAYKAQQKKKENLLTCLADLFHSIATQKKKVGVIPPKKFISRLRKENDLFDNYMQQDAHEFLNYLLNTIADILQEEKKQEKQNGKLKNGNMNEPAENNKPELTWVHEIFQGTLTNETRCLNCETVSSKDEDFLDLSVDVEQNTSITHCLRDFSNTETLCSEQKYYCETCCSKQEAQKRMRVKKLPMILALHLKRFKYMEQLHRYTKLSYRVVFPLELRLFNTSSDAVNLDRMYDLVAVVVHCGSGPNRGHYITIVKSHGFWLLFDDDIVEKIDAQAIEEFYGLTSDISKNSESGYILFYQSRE
How it was run: as §1

USP47 = biological target: T2, USP47 (UniProt Q96K76)
T2 sequence (whole entry): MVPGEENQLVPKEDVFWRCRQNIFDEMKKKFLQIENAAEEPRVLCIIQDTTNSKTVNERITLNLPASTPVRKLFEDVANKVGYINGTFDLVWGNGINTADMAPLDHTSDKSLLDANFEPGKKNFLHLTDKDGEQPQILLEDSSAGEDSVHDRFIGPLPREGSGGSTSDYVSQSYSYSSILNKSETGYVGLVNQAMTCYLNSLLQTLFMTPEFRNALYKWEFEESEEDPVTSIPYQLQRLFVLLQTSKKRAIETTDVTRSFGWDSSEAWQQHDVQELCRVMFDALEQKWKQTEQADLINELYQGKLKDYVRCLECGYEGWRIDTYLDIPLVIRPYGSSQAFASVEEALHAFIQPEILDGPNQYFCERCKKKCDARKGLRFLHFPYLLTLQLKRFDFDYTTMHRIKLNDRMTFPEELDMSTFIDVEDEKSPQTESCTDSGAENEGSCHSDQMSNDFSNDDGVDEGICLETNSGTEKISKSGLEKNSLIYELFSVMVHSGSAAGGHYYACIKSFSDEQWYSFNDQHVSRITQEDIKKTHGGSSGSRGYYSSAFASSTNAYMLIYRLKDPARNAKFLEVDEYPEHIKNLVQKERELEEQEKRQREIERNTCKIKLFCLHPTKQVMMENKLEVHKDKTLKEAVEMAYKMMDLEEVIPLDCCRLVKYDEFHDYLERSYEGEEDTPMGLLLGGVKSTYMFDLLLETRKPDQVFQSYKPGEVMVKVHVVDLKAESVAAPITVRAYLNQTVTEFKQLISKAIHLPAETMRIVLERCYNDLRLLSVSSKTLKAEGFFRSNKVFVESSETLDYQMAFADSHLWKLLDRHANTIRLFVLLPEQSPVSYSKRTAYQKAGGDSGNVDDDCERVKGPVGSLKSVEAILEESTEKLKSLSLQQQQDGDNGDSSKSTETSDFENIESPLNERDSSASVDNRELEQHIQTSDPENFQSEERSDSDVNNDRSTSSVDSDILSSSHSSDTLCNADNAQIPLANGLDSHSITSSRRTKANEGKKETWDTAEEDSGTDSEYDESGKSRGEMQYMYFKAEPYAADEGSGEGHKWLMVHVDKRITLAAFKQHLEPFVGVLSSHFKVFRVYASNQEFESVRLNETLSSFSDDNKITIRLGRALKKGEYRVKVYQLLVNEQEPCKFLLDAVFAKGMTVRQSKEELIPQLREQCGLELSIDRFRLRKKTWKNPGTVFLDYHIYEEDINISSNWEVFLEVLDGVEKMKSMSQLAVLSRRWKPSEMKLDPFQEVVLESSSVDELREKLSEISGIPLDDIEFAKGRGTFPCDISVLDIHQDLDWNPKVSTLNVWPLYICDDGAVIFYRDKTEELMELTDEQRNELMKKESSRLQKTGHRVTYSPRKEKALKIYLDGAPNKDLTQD
How it was run: as §1

USP48 = biological target: T3, USP48 (UniProt Q86UV5)
T3 sequence (whole entry): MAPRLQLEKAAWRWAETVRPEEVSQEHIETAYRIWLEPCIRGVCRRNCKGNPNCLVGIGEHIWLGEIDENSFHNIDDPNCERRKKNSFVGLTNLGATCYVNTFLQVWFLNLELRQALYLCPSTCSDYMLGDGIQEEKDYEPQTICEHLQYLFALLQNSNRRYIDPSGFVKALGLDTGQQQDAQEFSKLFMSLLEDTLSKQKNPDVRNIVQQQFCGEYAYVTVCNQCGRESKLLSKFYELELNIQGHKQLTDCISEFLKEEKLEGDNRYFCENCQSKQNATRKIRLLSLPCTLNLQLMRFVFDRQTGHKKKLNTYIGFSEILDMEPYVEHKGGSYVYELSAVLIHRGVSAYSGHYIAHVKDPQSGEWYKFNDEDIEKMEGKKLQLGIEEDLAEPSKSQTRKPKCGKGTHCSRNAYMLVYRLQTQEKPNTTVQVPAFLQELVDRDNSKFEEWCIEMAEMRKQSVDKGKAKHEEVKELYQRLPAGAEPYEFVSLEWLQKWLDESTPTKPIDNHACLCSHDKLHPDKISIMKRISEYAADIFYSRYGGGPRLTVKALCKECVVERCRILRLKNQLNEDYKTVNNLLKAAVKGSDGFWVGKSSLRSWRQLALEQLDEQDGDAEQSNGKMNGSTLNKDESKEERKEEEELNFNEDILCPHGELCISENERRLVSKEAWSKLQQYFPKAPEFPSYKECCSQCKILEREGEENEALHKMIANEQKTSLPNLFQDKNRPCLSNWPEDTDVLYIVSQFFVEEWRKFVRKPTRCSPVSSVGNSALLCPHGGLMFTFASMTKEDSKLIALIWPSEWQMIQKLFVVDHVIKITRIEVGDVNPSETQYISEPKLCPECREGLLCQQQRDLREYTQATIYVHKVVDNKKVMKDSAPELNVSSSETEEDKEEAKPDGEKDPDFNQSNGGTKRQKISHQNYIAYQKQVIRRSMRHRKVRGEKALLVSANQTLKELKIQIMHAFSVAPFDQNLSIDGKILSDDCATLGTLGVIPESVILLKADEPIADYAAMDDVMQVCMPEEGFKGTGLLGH
How it was run: as §1

USP5 = biological target: T4, USP5 (UniProt P45974)
T4 sequence (whole entry): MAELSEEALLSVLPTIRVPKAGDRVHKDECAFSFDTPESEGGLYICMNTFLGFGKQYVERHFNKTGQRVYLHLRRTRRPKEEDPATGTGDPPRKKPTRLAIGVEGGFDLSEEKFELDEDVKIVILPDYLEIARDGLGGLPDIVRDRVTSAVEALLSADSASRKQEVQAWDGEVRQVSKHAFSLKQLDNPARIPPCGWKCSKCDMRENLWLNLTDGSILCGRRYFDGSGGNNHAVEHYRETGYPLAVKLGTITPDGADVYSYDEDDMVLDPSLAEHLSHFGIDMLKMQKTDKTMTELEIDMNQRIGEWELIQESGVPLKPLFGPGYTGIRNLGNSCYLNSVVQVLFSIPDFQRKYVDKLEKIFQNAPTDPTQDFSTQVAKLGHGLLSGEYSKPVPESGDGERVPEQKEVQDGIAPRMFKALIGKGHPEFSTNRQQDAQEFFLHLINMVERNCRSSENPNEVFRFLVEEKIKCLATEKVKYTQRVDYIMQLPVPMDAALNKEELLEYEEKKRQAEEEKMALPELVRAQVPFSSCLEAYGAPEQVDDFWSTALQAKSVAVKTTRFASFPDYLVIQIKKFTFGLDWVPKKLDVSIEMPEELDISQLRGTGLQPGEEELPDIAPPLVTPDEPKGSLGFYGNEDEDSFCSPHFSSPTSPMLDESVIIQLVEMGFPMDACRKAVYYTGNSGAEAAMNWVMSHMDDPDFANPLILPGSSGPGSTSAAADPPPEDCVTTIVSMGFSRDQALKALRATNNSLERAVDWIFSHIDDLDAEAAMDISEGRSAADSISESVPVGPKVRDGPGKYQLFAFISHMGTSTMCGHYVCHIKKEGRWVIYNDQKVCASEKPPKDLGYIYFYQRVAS
How it was run: as §1

USP54 = USP54 (UniProt Q70EL1)
Chain of USP54 (Q70EL1 whole entry): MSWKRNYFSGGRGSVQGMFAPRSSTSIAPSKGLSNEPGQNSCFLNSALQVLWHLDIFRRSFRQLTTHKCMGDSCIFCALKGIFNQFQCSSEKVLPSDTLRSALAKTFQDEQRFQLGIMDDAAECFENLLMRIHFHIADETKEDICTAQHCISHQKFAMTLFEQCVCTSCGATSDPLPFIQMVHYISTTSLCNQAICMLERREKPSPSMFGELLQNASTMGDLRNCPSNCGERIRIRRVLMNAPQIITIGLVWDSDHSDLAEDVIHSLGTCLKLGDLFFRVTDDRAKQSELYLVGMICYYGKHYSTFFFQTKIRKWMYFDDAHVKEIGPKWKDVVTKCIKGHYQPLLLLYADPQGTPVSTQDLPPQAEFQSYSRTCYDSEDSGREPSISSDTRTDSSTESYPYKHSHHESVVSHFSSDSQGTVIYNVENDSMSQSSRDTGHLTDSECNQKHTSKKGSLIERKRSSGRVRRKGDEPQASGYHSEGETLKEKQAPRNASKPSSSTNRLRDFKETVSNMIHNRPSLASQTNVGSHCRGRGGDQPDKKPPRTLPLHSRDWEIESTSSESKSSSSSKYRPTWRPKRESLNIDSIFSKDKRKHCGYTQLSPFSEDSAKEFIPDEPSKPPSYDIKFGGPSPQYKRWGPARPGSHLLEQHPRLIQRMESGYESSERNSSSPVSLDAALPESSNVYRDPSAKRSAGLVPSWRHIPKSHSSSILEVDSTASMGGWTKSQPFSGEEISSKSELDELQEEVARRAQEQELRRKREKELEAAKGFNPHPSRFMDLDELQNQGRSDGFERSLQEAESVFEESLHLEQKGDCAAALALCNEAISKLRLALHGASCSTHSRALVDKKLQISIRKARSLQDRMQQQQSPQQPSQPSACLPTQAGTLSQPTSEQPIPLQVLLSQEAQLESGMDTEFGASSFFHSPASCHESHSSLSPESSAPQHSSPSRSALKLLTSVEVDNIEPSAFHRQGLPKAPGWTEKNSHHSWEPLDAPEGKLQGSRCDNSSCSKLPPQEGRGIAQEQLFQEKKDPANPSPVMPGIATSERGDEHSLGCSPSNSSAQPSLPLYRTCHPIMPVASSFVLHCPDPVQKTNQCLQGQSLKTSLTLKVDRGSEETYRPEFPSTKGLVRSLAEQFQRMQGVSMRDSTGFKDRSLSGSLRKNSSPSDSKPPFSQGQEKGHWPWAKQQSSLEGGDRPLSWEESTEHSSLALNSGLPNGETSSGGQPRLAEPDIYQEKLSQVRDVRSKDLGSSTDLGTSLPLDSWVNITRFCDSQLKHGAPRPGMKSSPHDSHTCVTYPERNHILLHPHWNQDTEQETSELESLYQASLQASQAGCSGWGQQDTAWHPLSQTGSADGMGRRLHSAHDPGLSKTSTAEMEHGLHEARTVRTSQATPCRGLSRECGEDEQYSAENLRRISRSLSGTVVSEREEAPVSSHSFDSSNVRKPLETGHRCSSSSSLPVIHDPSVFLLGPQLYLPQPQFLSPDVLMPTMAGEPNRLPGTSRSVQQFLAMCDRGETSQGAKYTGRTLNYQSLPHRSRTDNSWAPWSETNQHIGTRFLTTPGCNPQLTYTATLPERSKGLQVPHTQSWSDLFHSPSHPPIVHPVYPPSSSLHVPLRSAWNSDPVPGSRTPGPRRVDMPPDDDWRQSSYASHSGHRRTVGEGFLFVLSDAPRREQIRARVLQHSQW
How it was run: as §1

USP7 = USP7 (UniProt Q93009)
How it was run: as §1

USP8 = biological target: T5, USP8 (UniProt P40818)
T5 sequence (whole entry): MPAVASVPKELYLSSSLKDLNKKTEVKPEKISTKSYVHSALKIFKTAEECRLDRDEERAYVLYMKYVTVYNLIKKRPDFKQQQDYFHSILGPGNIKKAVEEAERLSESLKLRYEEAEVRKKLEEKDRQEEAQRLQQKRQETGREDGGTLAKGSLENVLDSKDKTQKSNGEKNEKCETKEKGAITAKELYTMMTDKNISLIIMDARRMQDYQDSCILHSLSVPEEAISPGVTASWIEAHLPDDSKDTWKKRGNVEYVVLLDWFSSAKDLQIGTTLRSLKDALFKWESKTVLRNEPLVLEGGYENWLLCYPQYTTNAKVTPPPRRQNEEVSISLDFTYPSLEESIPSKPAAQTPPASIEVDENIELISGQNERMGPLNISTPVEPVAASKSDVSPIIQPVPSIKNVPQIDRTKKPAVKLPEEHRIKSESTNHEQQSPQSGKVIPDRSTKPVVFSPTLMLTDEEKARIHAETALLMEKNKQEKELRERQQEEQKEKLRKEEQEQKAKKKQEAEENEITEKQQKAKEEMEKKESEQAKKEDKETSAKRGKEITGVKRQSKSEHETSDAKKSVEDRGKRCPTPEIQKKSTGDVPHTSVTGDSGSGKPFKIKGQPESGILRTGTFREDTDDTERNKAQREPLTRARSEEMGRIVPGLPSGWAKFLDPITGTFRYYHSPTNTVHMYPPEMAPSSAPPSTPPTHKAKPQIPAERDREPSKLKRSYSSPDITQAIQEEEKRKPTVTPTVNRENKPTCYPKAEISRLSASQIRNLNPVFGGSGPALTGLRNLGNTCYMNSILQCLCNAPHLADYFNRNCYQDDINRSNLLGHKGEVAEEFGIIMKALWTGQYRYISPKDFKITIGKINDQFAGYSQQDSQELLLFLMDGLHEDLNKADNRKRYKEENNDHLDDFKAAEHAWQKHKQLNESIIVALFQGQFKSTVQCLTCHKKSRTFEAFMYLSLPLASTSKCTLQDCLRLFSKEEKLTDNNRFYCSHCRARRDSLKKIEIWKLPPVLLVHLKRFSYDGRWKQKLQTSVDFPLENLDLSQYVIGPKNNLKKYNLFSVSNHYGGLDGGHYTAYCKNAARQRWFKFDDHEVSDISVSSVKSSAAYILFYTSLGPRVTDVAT
How it was run: as §1

USP9X = USP9X (UniProt Q93008)
Chain of USP9X (Q93008 whole entry): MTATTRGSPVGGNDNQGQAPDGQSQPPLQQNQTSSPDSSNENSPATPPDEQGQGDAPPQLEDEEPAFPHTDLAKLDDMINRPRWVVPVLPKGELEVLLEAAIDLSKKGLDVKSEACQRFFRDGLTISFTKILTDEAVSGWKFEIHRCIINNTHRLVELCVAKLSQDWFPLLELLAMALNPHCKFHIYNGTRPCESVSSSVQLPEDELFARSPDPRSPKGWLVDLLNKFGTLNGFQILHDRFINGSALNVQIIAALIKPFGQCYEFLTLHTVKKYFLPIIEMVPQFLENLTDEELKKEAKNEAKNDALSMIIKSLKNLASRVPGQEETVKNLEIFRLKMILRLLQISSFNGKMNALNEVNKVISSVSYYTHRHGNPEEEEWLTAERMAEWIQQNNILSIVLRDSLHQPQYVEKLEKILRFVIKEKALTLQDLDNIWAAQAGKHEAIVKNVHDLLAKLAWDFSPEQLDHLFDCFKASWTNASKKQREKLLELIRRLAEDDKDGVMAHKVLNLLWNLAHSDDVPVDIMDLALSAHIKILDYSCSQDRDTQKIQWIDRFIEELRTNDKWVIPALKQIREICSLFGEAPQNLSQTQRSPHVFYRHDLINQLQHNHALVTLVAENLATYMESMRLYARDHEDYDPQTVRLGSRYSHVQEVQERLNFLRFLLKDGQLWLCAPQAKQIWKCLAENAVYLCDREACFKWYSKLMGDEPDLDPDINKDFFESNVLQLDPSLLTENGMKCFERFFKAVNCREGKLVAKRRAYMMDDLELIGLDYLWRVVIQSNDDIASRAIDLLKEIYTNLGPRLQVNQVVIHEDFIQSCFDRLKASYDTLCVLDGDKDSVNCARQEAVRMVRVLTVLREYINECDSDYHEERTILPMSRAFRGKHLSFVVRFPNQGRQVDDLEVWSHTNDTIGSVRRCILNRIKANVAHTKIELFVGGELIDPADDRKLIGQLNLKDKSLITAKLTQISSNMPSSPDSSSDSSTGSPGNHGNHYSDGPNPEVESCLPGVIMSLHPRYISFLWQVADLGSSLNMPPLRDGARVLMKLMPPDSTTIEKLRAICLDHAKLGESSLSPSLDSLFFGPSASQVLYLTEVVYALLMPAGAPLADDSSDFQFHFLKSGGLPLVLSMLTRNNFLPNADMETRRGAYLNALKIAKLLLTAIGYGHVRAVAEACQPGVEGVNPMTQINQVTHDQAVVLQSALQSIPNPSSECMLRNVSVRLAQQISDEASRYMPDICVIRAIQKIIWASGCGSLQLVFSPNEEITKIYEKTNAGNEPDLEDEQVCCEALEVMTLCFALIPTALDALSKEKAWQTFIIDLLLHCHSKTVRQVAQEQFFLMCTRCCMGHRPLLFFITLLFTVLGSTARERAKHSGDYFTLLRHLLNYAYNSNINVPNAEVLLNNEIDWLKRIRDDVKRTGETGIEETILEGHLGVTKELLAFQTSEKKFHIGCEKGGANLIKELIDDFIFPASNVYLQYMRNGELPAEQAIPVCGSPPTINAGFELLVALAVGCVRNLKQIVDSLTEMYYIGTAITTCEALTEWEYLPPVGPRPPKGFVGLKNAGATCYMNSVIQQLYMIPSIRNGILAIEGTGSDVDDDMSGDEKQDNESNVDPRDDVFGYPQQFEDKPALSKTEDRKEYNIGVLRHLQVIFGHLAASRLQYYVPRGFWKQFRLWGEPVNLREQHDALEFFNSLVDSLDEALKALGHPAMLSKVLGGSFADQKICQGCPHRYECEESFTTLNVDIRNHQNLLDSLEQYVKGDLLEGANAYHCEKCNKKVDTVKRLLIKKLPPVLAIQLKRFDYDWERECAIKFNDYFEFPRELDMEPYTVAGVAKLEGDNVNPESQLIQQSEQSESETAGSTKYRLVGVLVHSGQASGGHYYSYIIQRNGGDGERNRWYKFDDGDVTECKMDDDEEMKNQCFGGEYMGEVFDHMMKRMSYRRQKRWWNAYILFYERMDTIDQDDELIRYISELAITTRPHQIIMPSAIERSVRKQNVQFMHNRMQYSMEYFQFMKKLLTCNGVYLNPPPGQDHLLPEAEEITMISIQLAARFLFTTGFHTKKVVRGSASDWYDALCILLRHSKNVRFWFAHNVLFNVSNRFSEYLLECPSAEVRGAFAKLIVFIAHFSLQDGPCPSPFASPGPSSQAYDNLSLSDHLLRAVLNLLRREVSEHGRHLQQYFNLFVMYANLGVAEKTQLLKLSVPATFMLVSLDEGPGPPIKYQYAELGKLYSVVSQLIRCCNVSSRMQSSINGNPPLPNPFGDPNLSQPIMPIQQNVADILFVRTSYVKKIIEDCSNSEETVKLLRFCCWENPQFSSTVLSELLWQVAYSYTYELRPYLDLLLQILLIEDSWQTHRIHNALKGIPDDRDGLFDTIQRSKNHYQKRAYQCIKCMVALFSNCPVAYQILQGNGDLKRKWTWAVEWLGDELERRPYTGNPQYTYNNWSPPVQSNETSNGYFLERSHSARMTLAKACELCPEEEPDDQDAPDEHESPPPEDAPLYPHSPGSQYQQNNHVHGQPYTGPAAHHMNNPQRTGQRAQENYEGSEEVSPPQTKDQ
How it was run: as §1

UniProt O00487 = biological target: UniProt O00487
Chain of UniProt O00487 (O00487 whole entry): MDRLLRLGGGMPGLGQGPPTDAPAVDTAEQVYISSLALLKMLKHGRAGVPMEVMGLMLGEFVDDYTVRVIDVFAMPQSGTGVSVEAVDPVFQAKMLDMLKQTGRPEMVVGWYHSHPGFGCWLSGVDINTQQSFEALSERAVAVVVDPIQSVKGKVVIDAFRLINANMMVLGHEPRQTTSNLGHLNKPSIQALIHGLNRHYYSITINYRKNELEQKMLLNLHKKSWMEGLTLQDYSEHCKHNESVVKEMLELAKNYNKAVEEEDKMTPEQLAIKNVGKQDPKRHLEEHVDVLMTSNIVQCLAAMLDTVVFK
How it was run: as §1

Measured: log2 ratio of Biotin-Ahx-Ub-VS probe labelling

Cl.O=C(CCl)N1CCn2ncc(O)c2C1
inactive: USP42 -0.139 | USP46 -0.686 | USP47 -0.0187 | USP48 -0.559 | USP5 0.0938 | USP54 0.44 | USP7 -0.81 | USP8 -0.577 | USP9X -0.396 | UniProt O00487 -0.395
